Measurements taken from the supplement of paper PMC6555819.

Tests used:
Test in all cases: PBM binding z-score (relative to random genomic background probes); higher = stronger binding; sequences stand for … in GC…GCGATTGACAGCGTAGAATGAAGG
[1] = test system: RARb homodimer (NR concentration 270 nM)
Outline: (§1)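 Binding buffer was PBS pH 7.4 with 2% milk, 0.02% Triton X-100, 1 mM DTT, 0.2 mg/mL BSA and 0.4 mg/ml salmon testes DNA. In it, ligand-free nuclear receptor dimers were incubated 1 h on custom Agilent 4×180K protein-binding microarrays carrying double-stranded probes. Antibodies against each partner (one per run) detected binding, and z-scores were calculated against random background probes after regression normalization of scanned fluorescence.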

[2] = test system: RARg:RXRa (NR concentration 270 nM, RXRa partner concentration 90 nM)
Outline: as §1

[3] = test system: RARg homodimer (NR concentration 270 nM)
Outline: as §1

[4] = test system: RXRa DBDmut IVT, anti-RXR (DBD mutation: RXRa K156A/R161A, NR concentration 90 nM)
Outline: as §1

[5] = test system: RXRa homodimer (NR concentration 180 nM)
Outline: as §1

[6] = test system: THRa:RXRa (NR concentration 90 nM, RXRa partner concentration 90 nM)
Outline: as §1

[7] = test system: THRa homodimer (NR concentration 90 nM)
Outline: as §1

[8] = test system: VDR:RXRa (NR concentration 270 nM, RXRa partner concentration 90 nM)
Outline: as §1

[9] = test system: VDR homodimer (NR concentration 270 nM)
Outline: as §1

| Sequence | PBM binding z-score [1] | PBM binding z-score [2] | PBM binding z-score [3] | PBM binding z-score [4] | PBM binding z-score [5] | PBM binding z-score [6] | PBM binding z-score [7] | PBM binding z-score [8] | PBM binding z-score [9] |
| --- | --- | --- | --- | --- | --- | --- | --- | --- | --- |
| CGAACTACGTCATTGACAGGACAGTGAATAGTAA | 0.0564 | 0.288 | 0.139 | 0.0473 | 0.152 | 0.0548 | -0.0847 | -0.122 | -0.012 |
| CATACAGGGTCAGCTAGGCCAGCGTAGGGACGGC | 3.43 | 4.42 | 4.81 | 1.4 | 4.2 | 3.3 | 0.936 |  | 0.947 |
| ATCTCTAGGGAACCAAGTTCAGTGAATGCCGAAC | 1.21 | 0.277 | 0.53 | 0.569 | 0.332 | 0.497 | -0.301 |  | 2.58 |
| CGAACGAGGGCACGAGTTGATAGCAAATGCCGAT | 1.05 | 1.8 | 1.98 | 2.18 | 1.49 | 1.84 | 0.134 |  | 1.58 |
| TAGCCTAGGTCATGCGGGCCGGTATAGTGTCGGC | 2.61 | 3.71 | 4.32 | 0.444 | 3.02 | 2.97 | 0.888 |  | 0.344 |
| CCTACTGGGACACGAAAGGTCATTGATTCAGTGA | 4.97 | 4.63 | 4.53 | 0.718 | 5.12 | 3.77 | 1.35 |  | 2.67 |
| GCTCGGAGCACAAGGTCAGAGCTTTGTCCGTAGA | 2.85 | 2.63 | 2.19 | 0.228 | 2.25 | 2.75 | 0.948 |  | 0.184 |
| ATCTCTAGGTACAGATAGTTCAGTGAATGCAAAT | 0.913 | 0.74 | 0.847 | 1.17 | 0.198 | 0.432 | 0.0409 |  | 1.65 |
| GATACAGGGTCTGCTAGAGGCCAGAGTATGGAAA | 0.393 | 0.857 | 0.279 | -0.877 | -0.0451 | -0.093 | -0.687 |  | -0.39 |
| CCTACTGGGCCAAGGTCGTTGATCAGTCAAAGCA | 0.763 | 0.488 | 0.541 | -0.262 | 0.465 | 1.31 | 0.184 |  | 1.19 |
| AGAACGAGGGCACGCTGAGTGGATAGCAGAGTAG | 0.942 | 1.87 | 2.16 | 1.48 | 1.47 | 1.66 | -0.0727 |  | 0.664 |
| TTCCCAAGGTGAAAGGTCGTTGATGCACGCCTTG | 3.14 | 4.25 | 2.13 | 0.532 | 5.91 | 3.6 | 1.4 |  | 1.52 |
| ATCGAAAGGTCGTGAGGTGAGCATACAGAAAGGC | 3.19 | 4.58 | 4.26 | 1.12 | 5.3 | 3.45 | 1.68 |  | 0.917 |
| ACTAGCAGGCCCAGGGTCACTCAAGATTAGTCCG | 2.58 | 2.39 | 2.01 | -0.284 | 2.78 | 2.73 | 1.17 |  | 1.14 |
| TCTAGCAGGCCAGAGGGTCACACAAGAGGTACGG | 3.1 | 3.52 | 3.05 | 0.175 | 4 | 2.25 | 0.165 |  | 0.773 |
| TAGCCTAGGTCATTGGGCCAGTACAGTACGCATC | 3.02 | 3.95 | 4.57 | 1.77 | 3.3 | 2.91 | 0.878 |  | 1.28 |
| GGAACGAGGGCAAAGTTGATAGGATCTGTCGACG | 1.32 | 2.19 | 1.89 | 2.92 | 2.12 | 1.36 | -0.0299 |  | 1.34 |
| TCTCGGAGGAGACGAAGGTCAGAGCTTTCCAGAG | 2.74 | 1.88 | 1.77 | -0.234 | 1.63 | 1.11 | -0.507 |  | -0.413 |
| GCAGCCAGGTGAAACGCAGGTAACTCAGGGTGGC | -0.292 | 0.262 | -0.109 | -0.94 | 0.157 | 1.68 | -0.396 |  | -0.939 |
| GATACAGGGTCAGCTAGAGGCGAGAGTATGGAAA | 2.7 | 5.04 | 4.34 | 1.57 | 4.51 | 2.79 | 0.319 |  | 0.871 |
| TCATATAGGTAGATGCTAGGTGAAAGTCCGATCT | 0.362 | 0.127 | 0.207 | 1.14 | 0.611 | 0.969 | 0.547 |  | 0.276 |
| ACTAGTAGGCCAAGTTTGGGTCACTCAAACAAAG | 2.48 | 2.53 | 2.16 | 0.0627 | 1.15 | 2.6 | 1.31 |  | 0.613 |
| ATTTCTAGGTAAAAGTTCAGTGAATCCCGAGGAT | 2.3 | 2.15 | 2.03 | 1.21 | 1.88 | 1.64 | 0.543 |  | 2.1 |
| TCGAGTAGGTTAGGGGCATTCCGAATGGCGTCGA | 0.646 | 0.44 | -0.221 | 0.278 | 0.54 | 0.556 | -0.0824 |  | 0.859 |
| CGAACTAGCTCATCCAGGACAGTGAATACATTGA | 0.118 | -0.191 | 0.156 | 0.64 | 0.0877 | 1 | 0.936 |  | 0.271 |
| TCTTGTAGCTCAATAGAGGTTAAGAAAGTGCGCT | 0.952 | 0.354 | 0.113 | 0.261 | 0.994 | 1.27 | -0.704 |  | -0.137 |
| CATACAGGGTTAGCTAGGCCAGAGTAGGGACGGC | 0.276 | 0.782 | 0.633 | -0.487 | 0.914 | 0.66 | -0.483 |  | -0.636 |
| CCTACTGGACCAAAGGTCATTGATTCCAATGCTC | 4.9 | 5.27 | 4.97 | 1.85 | 6.4 | 3.46 | 1.67 |  | 3.18 |
| TCTTGTAGATCAAGCAGGTTAAGAAGGCCTGAGT | 0.0999 | -0.137 | -0.293 | 0.295 | 0.317 | 0.354 | -0.512 |  | 0.00431 |
